Reference: PubChem BioAssay (Tox21)
Records with an inconclusive call do not appear. Activity calls are given as the source filed them. Unless noted, calls follow the shape of the dose curve; as a rule, active = well fitted curve in the direction sought with a large enough effect in the repeat runs; inconclusive = weak or mixed curves; inactive = no such curve, though single readings can be large; an effect the other way counts as inactive or inconclusive.

How the values were obtained:
[1] = qHTS assay to identify small molecule agonists of the peroxisome proliferator-activated receptor delta (PPARd) signaling pathway - cell viability counter screen (AID 743211); also: nearly all actives have a fitted effect of over 55% in size
Outline: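 Tox21 library compounds, delivered in DMSO, were incubated 17 h with PPARd-bla HEK293H cells; cytotoxicity was taken from CellTiter-Glo luminescence read 30 min after reagent addition.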

[2] = biological target: Peroxisome proliferator-activated receptor delta (Homo sapiens) (UniProt Q03181); assay: qHTS assay to identify small molecule agonists of the peroxisome proliferator-activated receptor delta (PPARd) signaling pathway (AID 743212; calls by dose curve)
Peroxisome proliferator-activated receptor delta (Homo sapiens), sequence (Q03181 whole entry, looked up): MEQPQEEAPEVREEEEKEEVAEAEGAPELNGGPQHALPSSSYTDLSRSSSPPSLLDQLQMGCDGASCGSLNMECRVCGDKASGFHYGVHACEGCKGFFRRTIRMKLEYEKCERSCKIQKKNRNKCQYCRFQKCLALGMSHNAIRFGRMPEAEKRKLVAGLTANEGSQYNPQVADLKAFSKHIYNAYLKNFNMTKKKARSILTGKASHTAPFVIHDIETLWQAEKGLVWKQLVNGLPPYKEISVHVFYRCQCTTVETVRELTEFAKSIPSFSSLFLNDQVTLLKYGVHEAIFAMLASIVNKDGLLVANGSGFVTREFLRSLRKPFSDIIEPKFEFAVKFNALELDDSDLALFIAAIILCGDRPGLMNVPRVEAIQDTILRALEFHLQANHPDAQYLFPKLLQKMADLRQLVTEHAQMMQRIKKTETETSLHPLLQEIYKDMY
Outline: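 Read-out: beta-lactamase FRET fluorescence after 2 h room-temperature incubation with LiveBLAzer B/G substrate. Cells were HEK293H carrying a UAS-bla reporter for PPARd, treated at 37 C with DMSO-dissolved compounds.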

[3] = qHTS assay to identify small molecule agonists of the farnesoid-X-receptor (FXR) signaling pathway - cell viability counter screen (AID 743218); also: nearly all actives have a fitted effect of over 45% in size
Outline: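 Viability of FXR-bla HEK 293T cells is measured by ATP-based CellTiter-Glo luminescence following 16 h compound treatment at 37 C and a prior 2 h room-temperature beta-lactamase substrate step.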

[4] = qHTS assay to identify small molecule antagonists of the farnesoid-X-receptor (FXR) signaling pathway - cell viability counter screen (AID 743221; active = well fitted cell-killing curve with a large enough effect in the repeat runs, not every such curve was filed as active; also: nearly all actives have a fitted effect of over 50% in size)
Outline: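 Cytotoxicity is taken from ATP luminescence (CellTiter-Glo, 30 min, room temperature) in FXR-bla HEK 293T cells previously incubated 16 h at 37 C with compound and chenodeoxycholic acid at 50 uM final.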

[5] = qHTS assay to identify small molecule agonists of the vitamin D receptor (VDR) signaling pathway - cell viability counter screen (AID 743224); also: series mostly up to about 63 µM; nearly all actives have a fitted effect of over 50% in size
Outline: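 Compounds were pin-transferred onto VDR-bla cells plated 4 h earlier; following 16 h incubation at 37C, cell viability was quantified by CellTiter-Glo luminescence after 30 min at room temperature.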

[6] = qHTS assay to identify small molecule antagonists of the vitamin D receptor (VDR) signaling pathway - cell viability counter screen (AID 743225); also: nearly all actives have a fitted effect of over 50% in size
Outline: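 Same-well multiplex: following 16 h treatment of HEK 293T cells carrying a UAS-driven beta-lactamase reporter with compound and agonist (3 nM final), and a 2 h FRET substrate step, CellTiter-Glo was added and luminescence read after 30 min.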

[7] = qHTS assay to identify small molecule agonists of the NFkB signaling pathway - cell viability counter screen (AID 1159515; calls by dose curve; also: series mostly up to about 61 µM; nearly all actives have a fitted effect of over 55% in size)
Outline: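 Parallel cytotoxicity counter screen in ME-180 cells carrying an NFkB-response-element beta-lactamase reporter, 2,000 cells/well. Compound exposure lasted 5 hr at 37 C, 5% CO2. Cell viability was quantified by CellTiter-Glo luminescence.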

[8] = qHTS assay to identify small molecule agonists of the endoplasmic reticulum stress response signaling pathway (AID 1159516; active = well fitted activation curve with a large enough effect in the signal ratio in the repeat runs, not every such curve was filed as active; the % refers to the signal ratio)
Outline: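 Using a HeLa line with an ESRE-driven beta-lactamase gene, agonist activity was measured by FRET substrate fluorescence (460 and 530 nm emission) after cells were treated with compounds for 5 hr at 37 C and 5% CO2.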

[9] = qHTS assay to identify small molecule agonists of the endoplasmic reticulum stress response signaling pathway - cell viability counter screen (AID 1159517; calls by dose curve;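 also: HeLa cells carrying an ER stress response element beta-lactamase reporter; series mostly up to about 61 µM; nearly all actives have a fitted effect of over 50% in size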)
Outline: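 Steps: seed 1,500 ESRE-bla HeLa cells per well; incubate overnight at 37 C, 5% CO2; add compounds in DMSO for 5 hr; run FRET substrate 2 hr RT; add CellTiter-Glo, wait 30 min, read luminescence.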

[10] = qHTS assay to identify small molecule antagonists of the retinoid-related orphan receptor gamma (ROR-gamma) signaling pathway - cell viability counter screen (AID 1159520); also: nearly all actives have a fitted effect of over 50% in size
Outline: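 Tet-on ROR gamma CHO cells were given compounds for 2 hr, then doxycycline hyclate at 1 uM final, and incubated 16 hr at 37 C. Viability was measured as ATP content by CellTiter-Glo luminescence.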

[11] = biological target: Nuclear receptor ROR-gamma (Homo sapiens) (UniProt P51449); assay: qHTS assay to identify small molecule antagonists of the retinoid-related orphan receptor gamma (ROR-gamma) signaling pathway (AID 1159521)
Outline: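 Inducible-expression reporter assay: doxycycline (1 uM final) switched on RORγ in CHO cells bearing a ROR response element-luciferase construct, with test compounds present from 2 h beforehand. Decreased luminescence after 16 h defined antagonist activity.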

[12] = qHTS assay to identify small molecule agonists of the AP-1 signaling pathway - cell viability counter screen (AID 1159525; calls by dose curve; also: nearly all actives have a fitted effect of over 55% in size)
Outline: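 Same-well cytotoxicity counter screen of the Tox21 10K library in ME-180 cells. The readout is ATP-dependent luminescence after 5 h compound treatment. Data are normalised to DMSO and tetra n-octyl ammonium bromide controls.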

[13] = qHTS assay to identify small molecule agonists of the AP-1 signaling pathway (AID 1159526; calls by dose curve)
[14] = qHTS assay to identify small molecule antagonists of the peroxisome proliferator-activated receptor delta (PPARd) signaling pathway - cell viability counter screen (AID 743213); also: nearly all actives have a fitted effect of over 50% in size
Outline: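 PPARd-bla HEK293H cells (3000/well) got compound plus 300 nM L165041 agonist for 17 h at 37 C. Viability in the same wells came from CellTiter-Glo luminescence after 30 min at room temperature.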

[15] = biological target: Peroxisome proliferator-activated receptor delta (Homo sapiens) (UniProt Q03181); assay: qHTS assay to identify small molecule antagonists of the peroxisome proliferator-activated receptor delta (PPARd) signaling pathway (AID 743215; active = well fitted inhibition curve with a large enough effect in the signal ratio in the repeat runs, not every such curve was filed as active; the % refers to the signal ratio;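 also: cells stimulated with agonist L165041 at 300 nM final during compound exposure; series mostly up to about 62 µM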)
Outline: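 Plated HEK293H PPARd-bla cells rested 5 h at 37 C and 5% CO2. Compound, then agonist L165041 at 300 nM final, was added; 17 h at 37 C followed. Substrate loading, 2 h room temperature, fluorescence measured.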

[16] = biological target: Vitamin D3 receptor (Homo sapiens) (UniProt P11473); assay: qHTS assay to identify small molecule agonists of the vitamin D receptor (VDR) signaling pathway (AID 743222; calls by dose curve)
Vitamin D3 receptor (Homo sapiens), sequence (P11473 whole entry, looked up): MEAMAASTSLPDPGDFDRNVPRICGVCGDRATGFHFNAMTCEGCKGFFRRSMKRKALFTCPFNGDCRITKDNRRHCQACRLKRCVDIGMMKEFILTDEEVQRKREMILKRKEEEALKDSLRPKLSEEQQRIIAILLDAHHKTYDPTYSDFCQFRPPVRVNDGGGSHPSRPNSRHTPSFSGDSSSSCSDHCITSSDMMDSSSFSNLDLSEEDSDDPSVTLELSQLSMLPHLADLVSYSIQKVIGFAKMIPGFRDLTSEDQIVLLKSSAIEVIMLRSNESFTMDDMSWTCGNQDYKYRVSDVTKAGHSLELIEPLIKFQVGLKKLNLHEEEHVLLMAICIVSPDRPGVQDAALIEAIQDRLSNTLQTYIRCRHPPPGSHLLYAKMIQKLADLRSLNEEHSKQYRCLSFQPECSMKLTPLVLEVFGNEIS
Outline: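 Fluorescence from cleaved LiveBLAzer B/G FRET substrate served as readout. VDR-bla cells had been treated 16 h at 37C with test compounds in DMSO, following a 4 h settling period, and substrate was loaded for 2 h at RT.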

[17] = biological target: Vitamin D3 receptor (Homo sapiens) (UniProt P11473); assay: qHTS assay to identify small molecule antagonists of the vitamin D receptor (VDR) signaling pathway (AID 743223; active = well fitted inhibition curve with a large enough effect in the signal ratio in the repeat runs, not every such curve was filed as active; the % refers to the signal ratio)
Outline: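 Quantitative HTS in VDR-bla reporter cells stimulated with 1alpha,25-dihydroxyvitamin D3, 3 nM final. Compound exposure 16 h, 37C, 5% CO2. Read-out: beta-lactamase FRET substrate fluorescence, 2 h RT.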

[18] = biological target: Bile acid receptor (Homo sapiens) (UniProt Q96RI1); assay: qHTS assay to identify small molecule agonists of the farnesoid-X-receptor (FXR) signaling pathway (AID 743220; active = well fitted activation curve with a large enough effect in the signal ratio in the repeat runs, not every such curve was filed as active; the % refers to the signal ratio)
Bile acid receptor (Homo sapiens), sequence (Q96RI1 whole entry, looked up): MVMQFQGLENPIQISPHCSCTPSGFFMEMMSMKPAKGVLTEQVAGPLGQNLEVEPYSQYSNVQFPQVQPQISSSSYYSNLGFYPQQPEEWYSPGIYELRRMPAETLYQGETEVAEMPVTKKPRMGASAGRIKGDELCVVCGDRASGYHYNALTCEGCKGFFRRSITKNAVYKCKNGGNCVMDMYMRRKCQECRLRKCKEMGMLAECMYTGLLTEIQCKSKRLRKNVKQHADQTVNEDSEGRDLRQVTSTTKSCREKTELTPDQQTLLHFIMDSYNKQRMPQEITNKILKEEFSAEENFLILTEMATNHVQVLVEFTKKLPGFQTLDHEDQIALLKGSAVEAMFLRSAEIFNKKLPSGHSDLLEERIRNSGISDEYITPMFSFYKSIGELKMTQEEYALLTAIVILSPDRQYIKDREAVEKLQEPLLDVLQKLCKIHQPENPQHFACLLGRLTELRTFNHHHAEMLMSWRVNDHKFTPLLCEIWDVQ
Outline: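 FXR-UAS-bla HEK 293T cells carrying a UAS-driven beta-lactamase reporter were plated for 5 h at 37C/5% CO2, then exposed to DMSO-dissolved Tox21 10K compounds for 16 h at 37C. A LiveBLAzer B/G FRET substrate was loaded for 2 h at room temperature before fluorescence reading.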

Measured: Potency

CC(=O)O[C@@H]1C(=O)O[C@@H]2[C@H]1OC(=O)[C@@H]2OC(C)=O
inactive: [1] | [2] | [3] | [4] | [5] | [6] | [7] | [8] | [9] | [10] | [11] | [12] | [13]

O=C1[C@H](CC[C@H](O)c2ccc(F)cc2)[C@@H](c2ccc(O)cc2)N1c1ccc(F)cc1
inactive: [1] | [14] | [15] | [3] | [4] | [16] | [17] | [5] | [6] | [7] | [8] | [9] | [10] | [11] | [12] | [13]

CCOc1cc(OCC)c(C(=O)CCC(=O)O)cc1OCC
inactive: [1] | [14] | [15] | [3] | [4] | [5] | [6] | [7] | [8] | [9] | [10] | [11] | [12] | [13]

O=C(c1ccc(O)cc1)c1ccc(O)cc1
inactive: [1] | [2] | [3] | [4] | [16] | [5] | [6] | [7] | [8] | [9] | [10] | [11] | [12] | [13]

O=S(=O)(O)c1ccc(O)c2ncccc12
inactive: [1] | [14] | [18] | [4] | [16] | [5] | [6] | [7] | [8] | [9] | [10] | [11] | [12] | [13]

CCCCCCCCN(C)C
inactive: [1] | [14] | [4] | [16] | [5] | [7] | [8] | [9] | [10] | [11] | [12] | [13]

CC(=O)OCCc1ccccc1
inactive: [1] | [2] | [14] | [3] | [4] | [16] | [5] | [7] | [8] | [9] | [10] | [11] | [12] | [13]

O=S1(=O)N=C(O)c2ccccc21
inactive: [1] | [14] | [4] | [5] | [6] | [7] | [8] | [9] | [10] | [11] | [12] | [13]

CC1(C)[C@H]2CC[C@]1(C)[C@H](O)C2
inactive: [1] | [2] | [14] | [3] | [4] | [5] | [6] | [7] | [8] | [9] | [10] | [11] | [12] | [13]

CCCCCCCCCC(=O)OCC
inactive: [1] | [2] | [14] | [3] | [16] | [5] | [6] | [7] | [8] | [9] | [10] | [11] | [12] | [13]
